Assay outcomes deposited in PubChem BioAssay by several laboratories.
Compounds with a hit are over-represented: about 8.7% of the library has one in this group of screens.
hDAT+cocaine: changed hDAT dopamine uptake under cocaine IC80, either direction, primary screen, cocaine antagonist project, cell-based, LLC-PK1 hDAT, [14C]-dopamine uptake, MLSMR. Sodium-dependent dopamine transporter (Homo sapiens), Q01959. LLC-PK1 hDAT cells, [14C]-dopamine uptake with cocaine IC80; actives deviate in either direction. B-score at 10 µM. 110,000 compounds, 1.3% hits. AID 449768, 2010;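 active = Z score or B-score, a plate-position-corrected score, falls beyond the plate's 99.7% confidence bounds, in either direction; inactive = both scores lie inside the 99.7% bounds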;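 note: scored against the spread of the other compound wells on the same plate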
PostGolgi ctrl: growth inhibition of yeast control strain, primary screen, counter-screen for post-Golgi transport modulator project | inhibition, % at 10 µM | 98,000 compounds, 5% hits | efflux-deficient yeast background strain, growth absorbance A615, 16 h
Smad3 inh: Smad3/FoxH1 peptide binding inhibitors, primary screen, biochemical, TR-FRET | Mothers against decapentaplegic homolog 3 (Homo sapiens), P84022 | TR-FRET Smad3/Dy647-FoxH1 peptide binding, europium anti-His | inhibition, % at 25 µM | 88,000 compounds, 0.29% hits | AID 630, 2007;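 active = compounds that reduce the energy-transfer binding signal between the protein and its labelled peptide by more than half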;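 note: 0% = Smad3 plus labelled peptide maximal FRET and 100% = peptide-only background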
TNAP act mid DEA: human TNAP enzyme activators, primary screen, biochemical, luminescent, intermediate phosphate acceptor level; Alkaline phosphatase, tissue-nonspecific isozyme (Homo sapiens), P05186; purified TNAP, CDP-star luminescence, 100 mM DEA, 30 min; active compounds read high; scale: 0 levamisole-inhibited, 1 vehicle-only enzyme; activation factor at 20 µM; 64,000 tested, under 10 active;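 active = activation factor of at least 2 at 20 µM, relative to controls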
Target sequence (P05186 whole entry, looked up): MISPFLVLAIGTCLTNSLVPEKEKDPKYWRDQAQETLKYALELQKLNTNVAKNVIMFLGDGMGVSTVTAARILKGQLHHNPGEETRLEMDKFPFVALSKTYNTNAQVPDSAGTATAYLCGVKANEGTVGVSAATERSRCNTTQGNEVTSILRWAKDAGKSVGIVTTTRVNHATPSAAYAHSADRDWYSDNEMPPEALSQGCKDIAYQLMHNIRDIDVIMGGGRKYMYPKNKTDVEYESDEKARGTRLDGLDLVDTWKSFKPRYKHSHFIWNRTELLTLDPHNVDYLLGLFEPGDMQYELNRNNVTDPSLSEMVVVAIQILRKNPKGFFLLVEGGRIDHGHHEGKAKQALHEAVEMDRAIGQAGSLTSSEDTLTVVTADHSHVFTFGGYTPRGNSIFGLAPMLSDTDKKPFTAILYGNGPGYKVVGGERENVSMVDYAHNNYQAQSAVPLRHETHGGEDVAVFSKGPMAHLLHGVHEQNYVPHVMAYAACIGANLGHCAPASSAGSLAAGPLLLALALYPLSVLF
PostGolgi yeast: phenotypic screen on post-Golgi transport, primary screen. AID 739, 2007. inhibition, % at 10 µM. 98,000 compounds, 0.9% hits. post-Golgi transport phenotypic cell assay;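 note: yeast cells grown in 1536-well plates; yeast grown about 18 h at 30C before absorbance read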
Cav32 inh: Cav3.2 calcium influx blockers – cell-based, Fluo-4 calcium fluorescence, FDSS, MLSMR library, primary screen | Cav3.2-expressing cells; active compounds read low | B-score at 10 µM | 100,000 compounds, 4% hits;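 active = single-dose well whose peak fluorescence ratio is a statistical outlier from its plate by either plate-standardised score or position-corrected B-score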
Starred values were filed as active, the others as inactive. Cut-off read from the data, not from the text of the source, unless noted: active = inhibition above about 30%; inactive = the rest.

For N=c1sccn1CC(=O)Nc1ccc(S(=O)(=O)N2CCOCC2)cc1 the results were hDAT+cocaine 0.47, PostGolgi ctrl 23, Smad3 inh -2, TNAP act mid DEA 1, PostGolgi yeast -15 and Cav32 inh 1.
`c1cnc2ccc(C(c3nnnn3C3CCCCC3)N3CCN(C4CCCCC4)CC3)cc2c1` (configuration not stated) gave hDAT+cocaine 1, Smad3 inh 0 and Cav32 inh 1.6.
O=C(Nc1nc2n(n1)C(c1ccc(Cl)cc1)CC(c1ccc(Cl)cc1)N2)c1ccco1 (configuration not stated) was read as hDAT+cocaine 1.3, PostGolgi ctrl 14, Smad3 inh -2, TNAP act mid DEA 1, PostGolgi yeast -2 and Cav32 inh -5.3*.
Screening CCOC(=O)c1nnc(-c2ccccc2)nc1NCc1ccc(Cl)cc1 returned hDAT+cocaine 0.93, PostGolgi ctrl 39*, PostGolgi yeast 15 and Cav32 inh -1.8.
`Cc1[nH]c2ccccc2c1C(=O)/C=C/c1ccccc1` gave hDAT+cocaine -0.82, PostGolgi ctrl 6, PostGolgi yeast 20 and Cav32 inh -0.98.
Screening CC(=O)c1cnc2nc(C)nn2c1C returned hDAT+cocaine -1, PostGolgi ctrl -5, Smad3 inh 3, TNAP act mid DEA 1, PostGolgi yeast 32* and Cav32 inh 1.1.
`Cc1noc(C)c1S(=O)(=O)NCC(=O)O` gave hDAT+cocaine 2.3*, PostGolgi ctrl 14, Smad3 inh 6, TNAP act mid DEA 0.9, PostGolgi yeast 5 and Cav32 inh -1.5.
`O=C(CN1CCN(Cc2ccc(F)cc2Cl)C1=O)NCCc1ccc(Cl)cc1` gave hDAT+cocaine -0.55, PostGolgi ctrl 37*, Smad3 inh 22, PostGolgi yeast 22 and Cav32 inh -4.2.
Screening C=CCn1c(SCC(=O)Nc2ccc(C)cc2C)nnc1-c1cccnc1 returned hDAT+cocaine 0.62, PostGolgi ctrl 14, Smad3 inh -7, TNAP act mid DEA 1.1, PostGolgi yeast 11 and Cav32 inh 1.5.
COC(=O)Cc1c[nH]c2cccc(OCC(O)CN(Cc3ccccc3)C(C)C)c12 (configuration not stated) was read as hDAT+cocaine 1.3, Smad3 inh 1 and Cav32 inh -1.2.
`CCCCN(C)C(=O)c1ccc(S(=O)(=O)N2CCOCC2)cc1` gave hDAT+cocaine -0.67, PostGolgi ctrl 11, PostGolgi yeast -2 and Cav32 inh 0.19.
Screening c1nc(N2CCNCC2)c2sc3nc(N4CCOCC4)c4c(c3c2n1)CCC4 returned Smad3 inh 2 and TNAP act mid DEA 0.9.
For CCN(CC)c1ccc(/C=C2/C(=O)N(c3ccc([N+](=O)[O-])cc3)N=C2N2CCOCC2)cc1 the results were PostGolgi ctrl 34*, Smad3 inh -4 and PostGolgi yeast -2.
For CCn1c(CNC(=O)COc2ccc(C(C)C)cc2)nnc1SCC(=O)Nc1ccccc1F the results were hDAT+cocaine -0.14, PostGolgi ctrl 3, PostGolgi yeast 5 and Cav32 inh -1.9.
Screening Cc1cc(Cl)ccc1OC(C)C(=O)Nc1ccc(S(=O)(=O)Nc2cnc3ccccc3n2)cc1 (configuration not stated) returned hDAT+cocaine 0.22, PostGolgi ctrl 35*, PostGolgi yeast 27 and Cav32 inh -2.6.
Screening O=c1[nH]cnc2c([N+](=O)[O-])cccc12 returned hDAT+cocaine -1.3, PostGolgi ctrl 32*, PostGolgi yeast -2 and Cav32 inh 1.1.
